Measurements: PubChem BioAssay (NCATS)
Inconclusive results are not listed. Activity calls are given as the source filed them. Calls follow the shape of the dose curve; as a rule, active = well fitted curve in the direction sought with a large enough effect; inconclusive = small, poorly fitted or top-dose-only effect, or another doubt; inactive = no such curve, though single readings can be large; an effect the other way counts as inactive or inconclusive.

Legend:
[1] = qHTS of pediatric cancer cell lines to identify multiple opportunities for drug repurposing: Confirmatory screen for Rh41 cells (AID 1347123); settings: Rh41 rhabdomyosarcoma cells, viability/cytotoxicity qHTS; series mostly up to 45.9 µM;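 also: 48 h compound exposure; nearly all actives have a fitted effect of over 60% in size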; also: potency is read from the fitted curve at half-maximal effect
Method in brief: (§1)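 Cells (500-1,000/well) in growth media were settled 5 h at 37 degrees C, then given compounds for 48 h. Viability was read as CellTiter-Glo luminescence. Primary runs used MIPE at 11 points (0.78 nM-46 µM) and NPC at 8 points (0.59 nM-46 µM); follow-ups used 11 points.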

[2] = qHTS of pediatric cancer cell lines to identify multiple opportunities for drug repurposing: Confirmatory screen for Rh18 cells (AID 1347125); settings: Rh18 rhabdomyosarcoma cells, viability; series mostly up to 45.9 µM; also: nearly all actives have a fitted effect of over 55% in size; also: potency is read from the fitted curve at half-maximal effect
Method in brief: as §1

[3] = qHTS of pediatric cancer cell lines to identify multiple opportunities for drug repurposing: Confirmatory screen for Saos-2 cells (AID 1347127); settings: Saos-2 osteosarcoma cell viability; series mostly up to 45.9 µM; also: nearly all actives have a fitted effect of over 60% in size; also: potency is read from the fitted curve at half-maximal effect
Method in brief: as §1

[4] = qHTS of pediatric cancer cell lines to identify multiple opportunities for drug repurposing: Confirmatory screen for SK-N-SH cells (AID 1347129); settings: SK-N-SH neuroblastoma cell viability; series mostly up to 46.1 µM;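 also: cells exposed to compound for 48 h before viability read; nearly all actives have a fitted effect of over 60% in size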; also: potency is read from the fitted curve at half-maximal effect
Method in brief: as §1

[5] = qHTS of pediatric cancer cell lines to identify multiple opportunities for drug repurposing: Confirmatory screen for Rh30 cells (AID 1347126); settings: Rh30 rhabdomyosarcoma cell viability; series mostly up to 45.9 µM; also: nearly all actives have a fitted effect of over 55% in size
Method in brief: as §1

[6] = qHTS of pediatric cancer cell lines to identify multiple opportunities for drug repurposing: Confirmatory screen for OHS-50 cells (AID 1347128); settings: OHS-50 osteosarcoma cells viability; series mostly up to 45.9 µM;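 also: potency is read from the fitted curve at half-maximal effect; compound exposure lasted 48 h at 37 degrees C; nearly all actives have a fitted effect of over 55% in size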
Method in brief: as §1

[7] = qHTS of pediatric cancer cell lines to identify multiple opportunities for drug repurposing: Confirmatory screen for RD cells (AID 1347124); settings: RD rhabdomyosarcoma cell viability; series mostly up to 45.9 µM;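 also: potency is read from the fitted curve at half-maximal effect; cells exposed to compound for 48 h before viability readout; nearly all actives have a fitted effect of over 65% in size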
Method in brief: as §1

| SMILES | Potency [1] | Potency [2] | Potency [3] | Potency [4] | Potency [5] | Potency [6] | Potency [7] |
| --- | --- | --- | --- | --- | --- | --- | --- |
| COc1cc(O)c2c(c1)C1OC1C[C@H](O)[C@H](O)C(=O)C=CC[C@H](C)OC2=O (stereo partly specified) | 0.165 µM (active) | 18.5 µM (active) | 9.27 µM (active) | 4.69 µM (active) | – | – | – |
| CC(=O)O[C@@]12CO[C@H]1C[C@H](O)[C@@]1(C)C(=O)[C@H](O)C3=C(C)[C@@H](OC(=O)C(O)[C@@H](NC(=O)OC(C)(C)C)c4ccccc4)C[C@@](O)([C@@H](OC(=O)c4ccccc4)[C@@H]21)C3(C)C (stereo partly specified) | 0.0104 µM (active) | inactive | 0.0131 µM (active) | – | inactive | 0.0233 µM (active) | – |
| COc1cccc2c1C(=O)c1c(O)c3c(c(O)c1C2=O)C[C@@](O)(C(=O)CO)C[C@@H]3O[C@H]1C[C@H](N)[C@H](OC2CCCCO2)[C@H](C)O1 (stereo partly specified) | 2.93 µM (active) | 18.5 µM (active) | – | 4.69 µM (active) | inactive | 14.7 µM (active) | – |
| CCC(C(=O)O)C1CCC(C)C(C(C)C(O)C(C)C(=O)C(CC)C2OC3(C=CC(O)[C@@]4(CC[C@](C)(C5CC[C@@](O)(CC)C(C)O5)O4)O3)C(C)CC2C)O1 (stereo partly specified) | 1.47 µM (active) | – | – | 5.9 µM (active) | – | 0.369 µM (active) | – |
| CC(C)NC[C@@H](C(=O)N1CCN(c2ncnc3c2[C@H](C)C[C@H]3O)CC1)c1ccc(Cl)cc1 | 0.737 µM (active) | – | 6.57 µM (active) | 16.6 µM (active) | – | – | – |
| CCN(CC)Cc1ccc2cc(COC(=O)Nc3ccc(C(=O)NO)cc3)ccc2c1 | inactive | – | inactive | inactive | – | – | – |
| CCC(C=C[C@@H]1OC(=O)C=C[C@H]1C)=C[C@H](C)CC=CC(C)=C[C@@H](C)C(=O)[C@@H](C)[C@H](O)[C@@H](C)CC(C)=CC(=O)O | 0.0128 µM (active) | – | – | – | – | 0.0161 µM (active) | 0.0128 µM (active) |
